The record followed here is ChEMBL document CHEMBL3433997, “St. Jude Leishmania screening dataset” (2016).

Common to all, as to assay type: functional
In test [1] the target is Solute carrier family 2, facilitated glucose transporter member 1 (Homo sapiens) (UniProt P11166). The experiment in a line: ST_JUDE_LEISH: Cytotoxicity at 2uM final concentration against transgenic Leishmania Mexicana promastigotes LmGLUT1 that are glucose transport deficient and complemented with the human glucose transporter GLUT1. Activity is measured by DNA content using SYBR green in vitro.
Solute carrier family 2, facilitated glucose transporter member 1 (Homo sapiens), sequence (P11166 whole entry): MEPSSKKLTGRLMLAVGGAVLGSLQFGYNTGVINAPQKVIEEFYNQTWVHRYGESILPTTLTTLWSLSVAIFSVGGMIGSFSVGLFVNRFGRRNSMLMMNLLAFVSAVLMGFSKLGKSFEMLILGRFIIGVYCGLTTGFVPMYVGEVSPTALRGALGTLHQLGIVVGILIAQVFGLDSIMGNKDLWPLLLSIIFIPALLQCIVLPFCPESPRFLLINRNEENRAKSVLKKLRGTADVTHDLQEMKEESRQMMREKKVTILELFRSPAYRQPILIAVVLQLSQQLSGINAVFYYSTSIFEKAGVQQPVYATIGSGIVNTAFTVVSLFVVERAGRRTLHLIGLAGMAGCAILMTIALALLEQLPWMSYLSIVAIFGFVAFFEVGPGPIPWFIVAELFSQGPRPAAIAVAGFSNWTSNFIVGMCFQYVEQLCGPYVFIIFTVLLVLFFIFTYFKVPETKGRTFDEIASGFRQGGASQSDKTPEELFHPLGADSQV

In test [2] the target is Hexose transporter 1 (Plasmodium falciparum) (UniProt O97467). The experiment in a line: ST_JUDE_LEISH: Cytotoxicity at 2uM final concentration against transgenic Leishmania Mexicana promastigotes LmPfHT that are glucose transport deficient and complemented with the Plasmodium falciparum hexose transporter. Activity is measured by DNA content using SYBR green in vitro.
Test [3] concerns the target Glucose transporter (Leishmania mexicana) (UniProt O61059). The experiment in a line: ST_JUDE_LEISH: Cytotoxicity at 2uM final concentration against transgenic Leishmania Mexicana promastigotes LmGT2 that are glucose transport deficient and complemented with the L. Mexicana glucose transporter 2. Activity is measured by DNA content using SYBR green in vitro.

Consider `FC(F)(F)c1ccc2nccc(NCc3ccccc3)c2c1`, for which the inhibition in test [1] stood at 6.8%; in test [2], 5.96%; in test [3] it was 1.41%.

In the case of `O=C(Nc1cccc(-c2nn3ccccc3c2-c2ccnc(Nc3ccc(NCCCN4CCOCC4)c(F)c3)n2)c1)c1c(F)cccc1F`, the inhibition in test [1] amounted to 46.9%; in test [2] it was 30.5%; in test [3] it was 5.22%.

On to `Cn1nc(-c2cccc(CNC3CCc4ccccc43)c2)c2cnc(NC3CCCC3)nc21` (stereo unspecified), for which the inhibition in test [1] came out at 2.84%; in test [2] it was 5.46%; in test [3] it was 3.3%.

As to `COc1ccc(NC(=O)N2CCN(CCCCCNC(=O)/C=C/c3ccc(C(F)(F)F)cc3)CC2)cc1Cl`, the inhibition in test [1] was 2.21%; in test [2] it was 1.82%; in test [3], 1.35%.

In the case of `NC(=O)c1cccc(CNC(=O)NC[C@H]2CN(Cc3ccc(Cl)c(Cl)c3)CCO2)c1`, the results for the inhibition in test [1], in test [2] and in test [3] were 7.5%, 6.84% and 6.5%, respectively.

In the case of `O=C(NCc1ccccc1)Nc1ccc(-c2ccc(-c3nc4cc(C(F)(F)F)ccc4[nH]3)cc2)cc1`, the inhibition in test [1] stood at 2.91%; in test [2] it was 4.48%; in test [3], 0.55%.

For the molecule `O=C(/C=C/c1ccc(Cl)c(Cl)c1)NCCCCCN1CCCC(CNC(=O)/C=C/c2ccccc2)C1` (stereo unspecified), the inhibition is -0.59% in test [1], -0.44% in test [2] and -0.59% in test [3].

For the molecule `O=C(NC1CCCCN(Cc2ccccc2O)C1)c1cccc(C(F)(F)F)c1` (stereo unspecified), the inhibition in test [1] is 2.43%; in test [2] it was 1.72%; in test [3], -4.05%.

Take `Cc1ccc(-n2nc(-c3ccccc3)c3cc(C(=O)NCCN)sc32)cc1`: the inhibition is -2.29% in test [1], -1.78% in test [2] and -6.61% in test [3].

On to `CN(C)CCCNc1ccnc2cc(Cl)ccc12`, for which the values for the inhibition in test [1], in test [2] and in test [3] were 1.15%, 0.62% and -1.76%, respectively.

As for `Cc1cccc(CNc2nc(C)cc(NCCC(=O)NCc3cccc(F)c3)n2)c1`, the figures for the inhibition in test [1], in test [2] and in test [3] were 7.68%, 7.53% and 4.51%, respectively.

For `CC(=O)N1CCN(c2ccc(NC(=O)c3oc(-c4ccccc4)nc3C(F)(F)F)cn2)CC1`, the inhibition in test [1] turned out to be 1.92%; in test [2], 1.42%; in test [3] it was 1.05%.

As for `O=C(Nc1ccccc1F)NC1CCN(c2ccnc(Nc3ccc(F)cc3)n2)CC1`, the inhibition is 2.94% in test [1], 2.19% in test [2] and 0.02% in test [3].

Turning to `COc1ccc2nccc([C@@H](O)CN3CCC(NCc4ccc5nc[nH]c(=O)c5c4)CC3)c2c1`, the inhibition is 1.63% in test [1], -1.56% in test [2] and -1.45% in test [3].

Consider `Clc1ccc(OC2CCC(Cn3ccnc3)(c3ccc(Cl)cc3Cl)CC2)c(Cl)c1` (stereo unspecified), for which the inhibition is 6.14% in test [1], 3.28% in test [2] and -0.14% in test [3].

For the molecule `COCCOc1cc(C)c(C2CCN(CCCCNC(=O)c3ccc(NC(=O)c4ccc(Cl)cc4)cc3)CC2)cc1C`, the values for the inhibition in test [1], in test [2] and in test [3] were 8.26%, 7.14% and 8.98%, respectively.

`CS(=O)(=O)CCNCc1ccc(-c2cc3c(Nc4ccc(OCc5cccc(F)c5)c(Cl)c4)ncnc3s2)[nH]1`: the inhibition in test [1] amounted to 0.33%; in test [2], 0.24%; in test [3], 0.92%.

In the case of `COc1ccc(-c2cccc(NC(=O)c3ccc(F)cc3)c2)cc1CN1CCCN(C)CC1`, the inhibition was found to be 11.2% in test [1], 9.38% in test [2] and 7.43% in test [3].

Regarding `CC(CCc1ccccc1)NCC(O)c1ccc2c(c1)S(=O)(=O)c1ccccc1N2` (stereo unspecified), the inhibition came out at 1.67% in test [1], 1.25% in test [2] and 2.14% in test [3].

In the case of `CCc1ccc(O)c(-c2cc(C(=O)Nc3cccnc3)[nH]n2)c1`, the inhibition in test [1] is 1.69%; in test [2] it was 0.53%; in test [3], 2.29%.

On to `COc1ccc(CN(C)C(=O)CCNS(=O)(=O)c2ccc3c(c2)OCCCO3)cc1F`, for which the inhibition was 5.25% in test [1], 6.84% in test [2] and 7.12% in test [3].

As for `N#Cc1ccc(N(CCOC(=O)c2ccccc2)Cc2ccccc2C(F)(F)F)cc1C(F)(F)F`, the inhibition was 1.67% in test [1], 1.18% in test [2] and -0.51% in test [3].

`COc1ccc(C2SCC(=O)N2CCc2ccc(OC)c(OC)c2)cc1` (stereo unspecified): the inhibition in test [1] is 2.35%; in test [2] it was 1.37%; in test [3], 2.36%.

As to `CC(C)C[C@H](NC(=O)c1cc2ccccc2s1)C(=O)N[C@H]1CCN(Cc2ccc(OCCCN(C)C)c(Cl)c2)C1`, the inhibition in test [1] was determined as 3.21%; in test [2], 2.95%; in test [3], 1.32%.

Turning to `COc1ccc(N2C(=O)C3C(C2=O)C2(C)c4ccccc4C3(C)c3ccccc32)c([N+](=O)[O-])c1` (stereo unspecified), the inhibition in test [1] turned out to be 9.9%; in test [2] it was 8.14%; in test [3], 9.94%.

Take `CC(CCCCC(=O)Nc1ccc(CC(C)NCCc2cccc(Cl)c2)cc1)NCCc1cccc(Cl)c1` (stereo unspecified): the figures for the inhibition in test [1], in test [2] and in test [3] were 0.84%, 2.45% and -1.1%, respectively.

As for `CCCc1cc(Cc2cnc(N)nc2N)cc2c1OC(C)(C)C2`, the inhibition in test [1] came to 5.74%; in test [2], 3.03%; in test [3] it was 2.58%.

As for `COc1ccc(-c2nc(NC(=O)CSc3ccc([N+](=O)[O-])cc3)sc2C)cc1`, the figures for the inhibition in test [1], in test [2] and in test [3] were 0.33%, -0.37% and -1.33%, respectively.

In the case of `CC(C)N1CCC(Oc2ccc(CN3CCN(C(c4ccccc4)c4ccc(Cl)cc4)CC3)cc2)CC1` (stereo unspecified), the inhibition worked out at 6.88% in test [1], 3.12% in test [2] and 2.61% in test [3].

For `Cc1ccc(CN2CCC(C(=O)Nc3ccc(-c4cc5ccccc5[nH]4)cc3)CC2)o1`, the values for the inhibition in test [1], in test [2] and in test [3] were 17.3%, 9.24% and 4.6%, respectively.

Regarding `CCc1nc2nc(C)cc(Nc3ccc(F)c(Cl)c3)n2n1`, the inhibition in test [1] is -2.16%; in test [2] it was -3.69%; in test [3], -1.67%.

For the molecule `CC(C)(C(=O)Nc1ccc(N2CCC3(CCCN(CC4CC4)C3)CC2)c(Cl)c1)c1cccc(C(F)(F)F)c1`, the inhibition in test [1] was 0.2%; in test [2], -0.12%; in test [3] it was 1.72%.

For `Fc1ccccc1C=NN=c1cc[nH]c2ccccc12`, the inhibition in test [1] stood at 4.61%; in test [2] it was 4.39%; in test [3], 4.15%.

For `CCn1c2ccccc2c2cc(Cc3cnc(N)nc3N)ccc21`, the inhibition came out at 9.49% in test [1], 8.51% in test [2] and 3.47% in test [3].

In the case of `CC(C)CCCC(C)(C)NC[C@@H](O)[C@H](Cc1ccccc1)NC(=O)c1cccc(CCC2CC2)c1`, the inhibition amounted to 3.16% in test [1], 4.54% in test [2] and 4.06% in test [3].

As for `c1cc(C2=NC3CCCCC3N2)ccc1OCCCOc1ccc(C2=NC3CCCCC3N2)cc1` (stereo unspecified), the inhibition in test [1] amounted to 7.04%; in test [2] it was 6.74%; in test [3] it was 1.12%.

As for `COc1cccc(-c2ccc(C(=O)NC3CCN(Cc4ccc(N(C)C)cc4)CC3)s2)c1`, the inhibition in test [1] is 2.66%; in test [2] it was 1.14%; in test [3], -0.07%.
